# Measurements from paper PMC7862700, “An all-to-all approach to the identification of sequence-specific readers for epigenetic DNA modifications on cytosine”.
# Tests used:
# Assay in all cases: DAPPL (digital affinity profiling via proximity ligation, sequencing); 10 mM Tris-HCl pH 7.5, 50 mM NaCl, 1 mM DTT, 4% glycerol, room temperature, 30 min; GST-TFs on glutathione beads, 16-mer random dsDNA library, 0.1% formaldehyde crosslink after washing; high values mean tight binding
# Conditions in all cases: protein: recombinant; tags: N-terminal GST; dsDNA, one strand shown
# FEV = target: T1, FEV (Homo sapiens, UniProt Q99581 1-238)
# T1 sequence: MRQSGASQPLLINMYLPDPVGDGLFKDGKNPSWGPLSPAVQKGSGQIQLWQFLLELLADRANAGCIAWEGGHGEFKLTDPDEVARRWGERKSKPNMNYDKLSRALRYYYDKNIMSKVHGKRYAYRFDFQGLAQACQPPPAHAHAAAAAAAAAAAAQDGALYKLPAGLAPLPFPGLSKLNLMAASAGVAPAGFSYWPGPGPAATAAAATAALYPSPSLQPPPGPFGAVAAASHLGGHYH
# Procedure, shortened: (§1)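 Sequencing on an Illumina NextSeq500 followed washing, crosslinking with 0.1% formaldehyde, proximity ligation (BsaI/T4 ligase, 1 h, 37 °C) and PCR amplification of pools that had been incubated for 30 min at room temperature with 200 nmole of a random double-stranded 16-mer DNA library in Tris/NaCl/DTT/glycerol buffer. Each pool held DNA-barcoded human transcription factors, expressed in yeast as GST fusions and captured on glutathione beads, plus a tag-only sample. Binding signal is a hexamer's read frequency for a factor divided by its frequency in the tag-only sample.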
# ETV5 = ETV5 (Homo sapiens, UniProt P41161 1-510)
# ETV5, sequence (P41161 whole entry): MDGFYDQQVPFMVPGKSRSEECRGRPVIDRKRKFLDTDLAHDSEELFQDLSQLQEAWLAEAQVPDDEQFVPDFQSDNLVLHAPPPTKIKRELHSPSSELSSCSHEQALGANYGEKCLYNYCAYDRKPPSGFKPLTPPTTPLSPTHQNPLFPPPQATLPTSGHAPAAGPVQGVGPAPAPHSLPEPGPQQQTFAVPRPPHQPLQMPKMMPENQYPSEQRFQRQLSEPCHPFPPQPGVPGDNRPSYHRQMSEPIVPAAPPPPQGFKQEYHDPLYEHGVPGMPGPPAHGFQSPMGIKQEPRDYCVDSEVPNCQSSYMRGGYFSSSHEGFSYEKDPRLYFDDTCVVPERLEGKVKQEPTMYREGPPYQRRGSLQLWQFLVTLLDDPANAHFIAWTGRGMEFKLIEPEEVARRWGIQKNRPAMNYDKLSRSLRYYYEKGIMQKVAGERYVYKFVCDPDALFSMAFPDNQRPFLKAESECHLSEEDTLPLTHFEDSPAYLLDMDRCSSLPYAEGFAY
# Procedure, shortened: as §1
# SPIC = target: T2, SPIC (Homo sapiens, UniProt Q8N5J4 1-248)
# T2 sequence: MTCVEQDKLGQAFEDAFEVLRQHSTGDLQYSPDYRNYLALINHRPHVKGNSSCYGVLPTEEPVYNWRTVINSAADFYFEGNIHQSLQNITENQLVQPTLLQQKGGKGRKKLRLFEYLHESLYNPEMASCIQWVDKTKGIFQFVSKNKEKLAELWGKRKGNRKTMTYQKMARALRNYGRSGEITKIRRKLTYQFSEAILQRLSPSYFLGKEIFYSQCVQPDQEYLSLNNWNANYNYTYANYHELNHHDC
# Procedure, shortened: as §1
# ELF4 = ELF4 (Homo sapiens, UniProt Q99607 1-663)
# ELF4, sequence (Q99607 whole entry): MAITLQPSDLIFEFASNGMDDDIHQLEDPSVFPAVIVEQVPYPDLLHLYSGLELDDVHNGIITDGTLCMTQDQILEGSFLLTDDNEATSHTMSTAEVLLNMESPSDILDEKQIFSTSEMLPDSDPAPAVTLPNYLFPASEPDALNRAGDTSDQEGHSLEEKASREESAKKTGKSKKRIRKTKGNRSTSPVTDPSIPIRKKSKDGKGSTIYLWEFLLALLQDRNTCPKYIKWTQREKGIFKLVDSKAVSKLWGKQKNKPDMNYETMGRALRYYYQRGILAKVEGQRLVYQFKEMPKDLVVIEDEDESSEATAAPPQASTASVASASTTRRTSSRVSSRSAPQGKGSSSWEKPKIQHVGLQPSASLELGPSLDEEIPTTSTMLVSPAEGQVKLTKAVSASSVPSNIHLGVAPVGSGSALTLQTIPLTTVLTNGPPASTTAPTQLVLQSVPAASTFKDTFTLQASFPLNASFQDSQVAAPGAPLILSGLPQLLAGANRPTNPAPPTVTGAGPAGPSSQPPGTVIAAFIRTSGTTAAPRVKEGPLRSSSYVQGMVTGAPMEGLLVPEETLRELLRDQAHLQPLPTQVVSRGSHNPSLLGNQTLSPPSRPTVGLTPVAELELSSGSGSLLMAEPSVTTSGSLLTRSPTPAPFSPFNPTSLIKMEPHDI
# Procedure, shortened: as §1
# ELK4 = target: T3, ELK4 (Homo sapiens, UniProt P28324-2 1-405)
# T3 sequence: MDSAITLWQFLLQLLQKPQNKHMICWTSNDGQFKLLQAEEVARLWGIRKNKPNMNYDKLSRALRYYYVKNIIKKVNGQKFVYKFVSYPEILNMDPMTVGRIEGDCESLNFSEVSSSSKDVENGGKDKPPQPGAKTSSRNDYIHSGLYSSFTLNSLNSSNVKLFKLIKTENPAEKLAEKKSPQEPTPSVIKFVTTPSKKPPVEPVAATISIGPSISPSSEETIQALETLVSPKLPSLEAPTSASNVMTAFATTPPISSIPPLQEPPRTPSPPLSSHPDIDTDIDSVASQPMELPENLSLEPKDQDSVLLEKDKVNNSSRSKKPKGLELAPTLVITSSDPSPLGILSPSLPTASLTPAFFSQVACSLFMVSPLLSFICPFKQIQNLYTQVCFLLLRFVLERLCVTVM
# Procedure, shortened: as §1
# ELF3 = target: T4, ELF3 (Homo sapiens, UniProt P78545 1-371)
# T4 sequence: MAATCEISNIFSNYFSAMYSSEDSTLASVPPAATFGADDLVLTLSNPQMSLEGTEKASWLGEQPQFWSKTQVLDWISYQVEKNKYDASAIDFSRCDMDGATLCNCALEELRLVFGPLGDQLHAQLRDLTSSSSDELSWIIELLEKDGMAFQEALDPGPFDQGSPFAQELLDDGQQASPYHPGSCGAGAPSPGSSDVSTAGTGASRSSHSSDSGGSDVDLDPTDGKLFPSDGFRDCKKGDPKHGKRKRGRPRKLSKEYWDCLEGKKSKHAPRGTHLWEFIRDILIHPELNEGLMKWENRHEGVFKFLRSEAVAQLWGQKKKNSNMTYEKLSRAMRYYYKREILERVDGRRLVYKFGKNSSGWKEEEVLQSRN
# Procedure, shortened: as §1
# CRX = CRX (Homo sapiens, UniProt O43186 1-299)
# CRX, sequence (O43186 whole entry): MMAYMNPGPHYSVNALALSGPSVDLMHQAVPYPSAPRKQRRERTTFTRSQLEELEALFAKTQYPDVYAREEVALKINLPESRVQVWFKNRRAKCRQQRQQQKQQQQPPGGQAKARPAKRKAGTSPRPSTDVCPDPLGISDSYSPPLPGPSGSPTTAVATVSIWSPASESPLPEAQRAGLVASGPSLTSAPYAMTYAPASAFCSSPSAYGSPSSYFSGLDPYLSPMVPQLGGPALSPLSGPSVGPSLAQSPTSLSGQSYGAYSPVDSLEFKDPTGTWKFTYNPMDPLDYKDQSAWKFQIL
# Procedure, shortened: as §1
# ETV1 = ETV1 (Homo sapiens, UniProt P50549 1-477)
# ETV1, sequence (P50549 whole entry): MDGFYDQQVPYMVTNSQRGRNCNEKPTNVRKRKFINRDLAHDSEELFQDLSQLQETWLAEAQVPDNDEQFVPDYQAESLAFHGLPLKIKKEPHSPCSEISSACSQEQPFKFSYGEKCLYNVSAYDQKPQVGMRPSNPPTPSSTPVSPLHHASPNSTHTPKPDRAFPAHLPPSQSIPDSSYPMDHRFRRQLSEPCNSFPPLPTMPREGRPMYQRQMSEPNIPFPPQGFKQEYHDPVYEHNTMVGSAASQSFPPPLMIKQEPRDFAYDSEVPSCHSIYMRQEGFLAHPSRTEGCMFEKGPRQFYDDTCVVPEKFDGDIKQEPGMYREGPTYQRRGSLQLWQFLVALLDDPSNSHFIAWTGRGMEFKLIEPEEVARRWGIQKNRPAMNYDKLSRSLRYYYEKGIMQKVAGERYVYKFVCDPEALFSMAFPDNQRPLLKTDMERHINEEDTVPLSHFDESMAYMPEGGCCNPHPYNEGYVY
# Procedure, shortened: as §1
# ERF = target: T5, ERF (Homo sapiens, UniProt P50548 1-548)
# T5 sequence: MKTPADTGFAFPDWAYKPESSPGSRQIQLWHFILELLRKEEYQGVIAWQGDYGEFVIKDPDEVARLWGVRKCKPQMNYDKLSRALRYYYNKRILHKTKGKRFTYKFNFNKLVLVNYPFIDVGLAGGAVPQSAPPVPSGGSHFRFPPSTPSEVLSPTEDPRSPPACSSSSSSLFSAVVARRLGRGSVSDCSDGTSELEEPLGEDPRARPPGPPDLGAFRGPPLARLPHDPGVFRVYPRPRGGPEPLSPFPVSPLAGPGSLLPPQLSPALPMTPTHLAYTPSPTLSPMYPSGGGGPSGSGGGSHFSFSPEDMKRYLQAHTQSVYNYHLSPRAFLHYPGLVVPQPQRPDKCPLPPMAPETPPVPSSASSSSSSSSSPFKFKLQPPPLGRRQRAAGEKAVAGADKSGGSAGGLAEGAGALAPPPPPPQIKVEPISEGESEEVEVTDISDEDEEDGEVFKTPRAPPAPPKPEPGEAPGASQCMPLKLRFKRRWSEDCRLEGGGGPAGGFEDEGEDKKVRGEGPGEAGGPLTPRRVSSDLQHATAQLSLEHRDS
# Procedure, shortened: as §1
# ETV3L = target: T6, ETV3L (Homo sapiens, UniProt Q6ZN32 1-361)
# T6 sequence: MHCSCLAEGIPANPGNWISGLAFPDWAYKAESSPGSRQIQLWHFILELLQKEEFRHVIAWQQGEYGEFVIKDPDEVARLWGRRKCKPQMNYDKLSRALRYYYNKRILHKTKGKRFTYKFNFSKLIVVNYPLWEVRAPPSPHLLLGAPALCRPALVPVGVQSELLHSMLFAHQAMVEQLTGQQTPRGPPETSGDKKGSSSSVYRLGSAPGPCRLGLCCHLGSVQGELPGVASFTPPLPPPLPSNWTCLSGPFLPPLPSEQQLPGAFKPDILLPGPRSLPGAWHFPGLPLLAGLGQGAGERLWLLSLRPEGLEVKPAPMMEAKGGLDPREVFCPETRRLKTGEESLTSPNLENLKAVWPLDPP
# Procedure, shortened: as §1
# ETS2 = target: T7, ETS2 (Homo sapiens, UniProt P15036 1-469)
# T7 sequence: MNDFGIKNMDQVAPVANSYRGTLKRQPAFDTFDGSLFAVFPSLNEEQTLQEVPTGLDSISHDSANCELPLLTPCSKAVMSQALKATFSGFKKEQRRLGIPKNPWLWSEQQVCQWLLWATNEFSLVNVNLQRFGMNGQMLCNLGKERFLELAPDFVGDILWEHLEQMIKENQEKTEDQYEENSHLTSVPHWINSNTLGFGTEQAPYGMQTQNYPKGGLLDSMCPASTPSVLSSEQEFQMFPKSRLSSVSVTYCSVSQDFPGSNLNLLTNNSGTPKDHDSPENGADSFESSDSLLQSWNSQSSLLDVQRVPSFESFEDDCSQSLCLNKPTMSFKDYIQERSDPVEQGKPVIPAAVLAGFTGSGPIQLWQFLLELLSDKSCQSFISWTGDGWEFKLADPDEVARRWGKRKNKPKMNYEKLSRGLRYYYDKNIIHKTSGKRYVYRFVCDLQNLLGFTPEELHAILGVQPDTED
# Procedure, shortened: as §1
# SPDEF = target: T8, SPDEF (Homo sapiens, UniProt O95238 1-335)
# T8 sequence: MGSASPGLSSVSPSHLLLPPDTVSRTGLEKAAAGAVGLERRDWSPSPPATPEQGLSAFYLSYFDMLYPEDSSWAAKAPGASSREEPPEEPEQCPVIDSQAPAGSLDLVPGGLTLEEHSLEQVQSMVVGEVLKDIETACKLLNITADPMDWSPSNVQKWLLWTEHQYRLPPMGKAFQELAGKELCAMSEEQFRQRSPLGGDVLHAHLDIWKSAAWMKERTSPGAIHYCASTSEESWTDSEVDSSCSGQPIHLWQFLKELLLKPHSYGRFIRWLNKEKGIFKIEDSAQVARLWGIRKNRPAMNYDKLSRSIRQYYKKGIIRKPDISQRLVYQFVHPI
# Procedure, shortened: as §1
# ETV7 = target: T9, ETV7 (Homo sapiens, UniProt Q9Y603 1-341)
# T9 sequence: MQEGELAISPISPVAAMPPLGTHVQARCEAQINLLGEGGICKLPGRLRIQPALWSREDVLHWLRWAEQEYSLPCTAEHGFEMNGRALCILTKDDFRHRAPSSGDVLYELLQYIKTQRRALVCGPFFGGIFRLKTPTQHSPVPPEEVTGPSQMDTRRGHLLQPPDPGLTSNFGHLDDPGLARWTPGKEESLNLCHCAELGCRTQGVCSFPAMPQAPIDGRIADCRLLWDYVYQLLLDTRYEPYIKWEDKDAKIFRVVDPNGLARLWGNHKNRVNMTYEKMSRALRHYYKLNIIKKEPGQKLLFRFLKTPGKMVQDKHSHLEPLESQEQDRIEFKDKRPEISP
# Procedure, shortened: as §1
# ELF5 = target: T10, ELF5 (Homo sapiens, UniProt Q9UKW6-2 1-255)
# T10 sequence: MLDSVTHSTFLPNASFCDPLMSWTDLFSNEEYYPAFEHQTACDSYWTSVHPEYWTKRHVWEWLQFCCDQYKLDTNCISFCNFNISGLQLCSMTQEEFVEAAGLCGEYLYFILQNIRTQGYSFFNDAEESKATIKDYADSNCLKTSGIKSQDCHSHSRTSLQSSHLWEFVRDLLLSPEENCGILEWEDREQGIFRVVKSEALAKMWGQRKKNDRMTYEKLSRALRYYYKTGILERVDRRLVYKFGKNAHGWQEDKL
# Procedure, shortened: as §1
# ETV3 = target: T11, ETV3 (Homo sapiens, UniProt P41162-2 1-143)
# T11 sequence: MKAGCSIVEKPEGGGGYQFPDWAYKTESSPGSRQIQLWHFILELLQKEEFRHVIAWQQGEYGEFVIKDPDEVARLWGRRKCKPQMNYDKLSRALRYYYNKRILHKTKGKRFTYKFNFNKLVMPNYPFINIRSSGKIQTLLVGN
# Procedure, shortened: as §1
# ETV6 = ETV6 (Homo sapiens, UniProt P41212 1-452)
# ETV6, sequence (P41212 whole entry): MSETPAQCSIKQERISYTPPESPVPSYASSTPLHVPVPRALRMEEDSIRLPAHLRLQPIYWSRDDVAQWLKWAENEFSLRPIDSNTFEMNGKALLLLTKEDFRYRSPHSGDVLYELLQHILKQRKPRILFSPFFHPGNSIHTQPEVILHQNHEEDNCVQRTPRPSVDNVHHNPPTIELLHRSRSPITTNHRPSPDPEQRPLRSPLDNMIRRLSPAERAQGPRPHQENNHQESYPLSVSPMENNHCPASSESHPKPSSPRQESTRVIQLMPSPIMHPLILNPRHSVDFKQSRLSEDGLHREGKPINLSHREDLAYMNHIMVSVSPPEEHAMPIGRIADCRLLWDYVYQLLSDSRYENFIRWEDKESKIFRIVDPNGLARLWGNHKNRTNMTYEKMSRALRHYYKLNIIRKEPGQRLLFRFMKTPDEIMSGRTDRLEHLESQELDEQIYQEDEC
# Procedure, shortened: as §1
# ETV2 = target: T12, ETV2 (Homo sapiens, UniProt O00321 1-342)
# T12 sequence: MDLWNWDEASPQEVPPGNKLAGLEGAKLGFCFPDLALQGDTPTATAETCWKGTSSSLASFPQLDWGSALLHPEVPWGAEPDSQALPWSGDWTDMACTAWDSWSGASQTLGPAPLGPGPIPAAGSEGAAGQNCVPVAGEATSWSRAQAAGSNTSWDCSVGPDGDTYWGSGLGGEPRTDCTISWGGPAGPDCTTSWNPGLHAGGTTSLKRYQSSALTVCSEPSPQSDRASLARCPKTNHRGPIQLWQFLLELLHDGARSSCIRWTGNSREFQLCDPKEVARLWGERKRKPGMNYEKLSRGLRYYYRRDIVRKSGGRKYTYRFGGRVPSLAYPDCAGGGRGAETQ
# Procedure, shortened: as §1
Sequence,binding signal (FEV),binding signal (ETV5),binding signal (SPIC),binding signal (ELF4),binding signal (ELK4),binding signal (ELF3),binding signal (CRX),binding signal (ETV1),binding signal (ERF),binding signal (ETV3L),binding signal (ETS2),binding signal (SPDEF),binding signal (ETV7),binding signal (ELF5),binding signal (ETV3),binding signal (ETV6),binding signal (ETV2)
GGGCTA,"1.04 fold enrichment (6-mer frequency, TF over GST control)","1.06 fold enrichment (6-mer frequency, TF over GST control)","1.23 fold enrichment (6-mer frequency, TF over GST control)","1.17 fold enrichment (6-mer frequency, TF over GST control)","1.29 fold enrichment (6-mer frequency, TF over GST control)","1 fold enrichment (6-mer frequency, TF over GST control)","1.15 fold enrichment (6-mer frequency, TF over GST control)","1.11 fold enrichment (6-mer frequency, TF over GST control)","1.02 fold enrichment (6-mer frequency, TF over GST control)","1.18 fold enrichment (6-mer frequency, TF over GST control)","1.2 fold enrichment (6-mer frequency, TF over GST control)","1.09 fold enrichment (6-mer frequency, TF over GST control)","1.06 fold enrichment (6-mer frequency, TF over GST control)","1.09 fold enrichment (6-mer frequency, TF over GST control)","1.12 fold enrichment (6-mer frequency, TF over GST control)","1.13 fold enrichment (6-mer frequency, TF over GST control)",
GCTGGC,"1.06 fold enrichment (6-mer frequency, TF over GST control)","1.02 fold enrichment (6-mer frequency, TF over GST control)","1.12 fold enrichment (6-mer frequency, TF over GST control)","1.15 fold enrichment (6-mer frequency, TF over GST control)","1.1 fold enrichment (6-mer frequency, TF over GST control)",,,,"1.12 fold enrichment (6-mer frequency, TF over GST control)","1.04 fold enrichment (6-mer frequency, TF over GST control)","1.04 fold enrichment (6-mer frequency, TF over GST control)",,"1.12 fold enrichment (6-mer frequency, TF over GST control)","1 fold enrichment (6-mer frequency, TF over GST control)","1.1 fold enrichment (6-mer frequency, TF over GST control)","1.02 fold enrichment (6-mer frequency, TF over GST control)","1.07 fold enrichment (6-mer frequency, TF over GST control)"
